From the supplement of paper PMC4466140

What follows are binders tested against CaNbp2 (assay: SPOT peptide array binding signal intensity (averaged, normalized) (arbitrary units (background-subtracted, floor 0; scale differs between SH3 domains)); higher = stronger binding of the SH3 domain to the peptide).
Procedure, shortened: (§1)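 Binding signal is given in arbitrary units that differ between domains and is the normalized, background-subtracted spot intensity averaged across replicates. Each GST-SH3 fusion from one of four yeast species was made in E. coli BL21(DE3), purified on glutathione Sepharose and incubated at 10 μg/ml overnight at 4°C on cellulose-bound synthetic 15-mer peptides in which cysteines were replaced by serines. Detection used anti-GST antibody, an HRP anti-mouse secondary and luminol, followed by imaging and Genespotter quantification.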
In the case of QLLNPNRRAPRRPLS, the “SPOT peptide array binding signal intensity” value is reported as 2950.

What follows are binders tested against CaRvs167 in the same assay as above.
Procedure, shortened: as §1
For QLLNPNRRAPRRPLS, the “SPOT peptide array binding signal intensity” value was 28.8.

What follows are binders tested against CaRvs167-3 in the same assay as above.
Procedure, shortened: as §1
For QLLNPNRRAPRRPLS, the “SPOT peptide array binding signal intensity” value was 5.25.

The binders below were run against CaSho1 in the same assay as above.
Procedure, shortened: as §1
With QLLNPNRRAPRRPLS the “SPOT peptide array binding signal intensity” value was 72.

These binders were tested against CaSla1-D1-D2 in the same assay as above.
Procedure, shortened: as §1
For QLLNPNRRAPRRPLS, the “SPOT peptide array binding signal intensity” value was 1270.

The binders below were run against CaSla1-D3 in the same assay as above.
Procedure, shortened: as §1
QLLNPNRRAPRRPLS was tested, and the “SPOT peptide array binding signal intensity” value was 0.25.

What follows are binders tested against ScAbp1 in the same assay as above.
Procedure, shortened: as §1
In the case of QLLNPNRRAPRRPLS, the “SPOT peptide array binding signal intensity” value is reported as 73.

The binders below were run against ScBbc1 in the same assay as above.
Procedure, shortened: as §1
With QLLNPNRRAPRRPLS the “SPOT peptide array binding signal intensity” value was 271.

Each binder was assayed against ScBem1-D1 in the same assay as above.
Procedure, shortened: as §1
In the case of QLLNPNRRAPRRPLS, the “SPOT peptide array binding signal intensity” value is reported as 45.

The binders below were run against ScBzz1-D1 in the same assay as above.
Procedure, shortened: as §1
With QLLNPNRRAPRRPLS the “SPOT peptide array binding signal intensity” value was 56.

What follows are binders tested against ScBzz1-D2 in the same assay as above.
Procedure, shortened: as §1
With QLLNPNRRAPRRPLS the “SPOT peptide array binding signal intensity” value was 30.5.

Each binder was assayed against ScCyk3 in the same assay as above.
Procedure, shortened: as §1
QLLNPNRRAPRRPLS was tested, and the “SPOT peptide array binding signal intensity” value was 65.

Each binder was assayed against ScFus1 in the same assay as above.
Procedure, shortened: as §1
In the case of QLLNPNRRAPRRPLS, the “SPOT peptide array binding signal intensity” value is reported as 104.

These binders were tested against ScHof1 in the same assay as above.
Procedure, shortened: as §1
QLLNPNRRAPRRPLS was tested, and the “SPOT peptide array binding signal intensity” value was no more than 0.

Each binder was assayed against ScHse1 in the same assay as above.
Procedure, shortened: as §1
For QLLNPNRRAPRRPLS, the “SPOT peptide array binding signal intensity” value was 779.

The binders below were run against ScLsb1 in the same assay as above.
Procedure, shortened: as §1
QLLNPNRRAPRRPLS was tested, and the “SPOT peptide array binding signal intensity” value was 37.2.

The binders below were run against ScLsb2 in the same assay as above.
Procedure, shortened: as §1
With QLLNPNRRAPRRPLS the “SPOT peptide array binding signal intensity” value was 370.

These binders were tested against ScLsb3 in the same assay as above.
Procedure, shortened: as §1
In the case of QLLNPNRRAPRRPLS, the “SPOT peptide array binding signal intensity” value is reported as 808.

The binders below were run against ScLsb4 in the same assay as above.
Procedure, shortened: as §1
In the case of QLLNPNRRAPRRPLS, the “SPOT peptide array binding signal intensity” value is reported as 31.

The binders below were run against ScMyo3 in the same assay as above.
Procedure, shortened: as §1
QLLNPNRRAPRRPLS was tested, and the “SPOT peptide array binding signal intensity” value was 70.5.

What follows are binders tested against ScMyo5 in the same assay as above.
Procedure, shortened: as §1
In the case of QLLNPNRRAPRRPLS, the “SPOT peptide array binding signal intensity” value is reported as 122.

These binders were tested against ScNbp2 in the same assay as above.
Procedure, shortened: as §1
With QLLNPNRRAPRRPLS the “SPOT peptide array binding signal intensity” value was 6040.

The binders below were run against ScPex13 in the same assay as above.
Procedure, shortened: as §1
In the case of QLLNPNRRAPRRPLS, the “SPOT peptide array binding signal intensity” value is reported as 50.5.

What follows are binders tested against ScRvs167 in the same assay as above.
Procedure, shortened: as §1
For QLLNPNRRAPRRPLS, the “SPOT peptide array binding signal intensity” value was 93.5.

The binders below were run against ScSho1 in the same assay as above.
Procedure, shortened: as §1
With QLLNPNRRAPRRPLS the “SPOT peptide array binding signal intensity” value was 271.

These binders were tested against ScSla1-D1-D2 in the same assay as above.
Procedure, shortened: as §1
In the case of QLLNPNRRAPRRPLS, the “SPOT peptide array binding signal intensity” value is reported as 247.

The binders below were run against ScSla1-D3 in the same assay as above.
Procedure, shortened: as §1
With QLLNPNRRAPRRPLS the “SPOT peptide array binding signal intensity” value was 17.2.

The binders below were run against SpAbp1-D1 in the same assay as above.
Procedure, shortened: as §1
In the case of QLLNPNRRAPRRPLS, the “SPOT peptide array binding signal intensity” value is reported as 90.

Each binder was assayed against SpBbc1 in the same assay as above.
Procedure, shortened: as §1
For QLLNPNRRAPRRPLS, the “SPOT peptide array binding signal intensity” value was 66.5.

The binders below were run against SpBzz1-D1 in the same assay as above.
Procedure, shortened: as §1
QLLNPNRRAPRRPLS was tested, and the “SPOT peptide array binding signal intensity” value was 370.

The binders below were run against SpBzz1-D2 in the same assay as above.
Procedure, shortened: as §1
QLLNPNRRAPRRPLS was tested, and the “SPOT peptide array binding signal intensity” value was 130.

Each binder was assayed against SpCyk3 in the same assay as above.
Procedure, shortened: as §1
In the case of QLLNPNRRAPRRPLS, the “SPOT peptide array binding signal intensity” value is reported as 6.

Each binder was assayed against SpHof1 in the same assay as above.
Procedure, shortened: as §1
For QLLNPNRRAPRRPLS, the “SPOT peptide array binding signal intensity” value was 134.

The binders below were run against SpHof1-2 in the same assay as above.
Procedure, shortened: as §1
With QLLNPNRRAPRRPLS the “SPOT peptide array binding signal intensity” value was 25.

What follows are binders tested against SpHof1-3 in the same assay as above.
Procedure, shortened: as §1
In the case of QLLNPNRRAPRRPLS, the “SPOT peptide array binding signal intensity” value is reported as 148.

Each binder was assayed against SpHse1 in the same assay as above.
Procedure, shortened: as §1
For QLLNPNRRAPRRPLS, the “SPOT peptide array binding signal intensity” value was 178.

Each binder was assayed against SpLsb1 in the same assay as above.
Procedure, shortened: as §1
QLLNPNRRAPRRPLS was tested, and the “SPOT peptide array binding signal intensity” value was 61.5.

Each binder was assayed against SpLsb4 in the same assay as above.
Procedure, shortened: as §1
For QLLNPNRRAPRRPLS, the “SPOT peptide array binding signal intensity” value was 1750.

Each binder was assayed against SpMyo1 in the same assay as above.
Procedure, shortened: as §1
For QLLNPNRRAPRRPLS, the “SPOT peptide array binding signal intensity” value was 390.

The binders below were run against SpNbp2 in the same assay as above.
Procedure, shortened: as §1
With QLLNPNRRAPRRPLS the “SPOT peptide array binding signal intensity” value was 440.

The binders below were run against SpPex13 in the same assay as above.
Procedure, shortened: as §1
In the case of QLLNPNRRAPRRPLS, the “SPOT peptide array binding signal intensity” value is reported as 20.

Each binder was assayed against SpRvs167 in the same assay as above.
Procedure, shortened: as §1
QLLNPNRRAPRRPLS was tested, and the “SPOT peptide array binding signal intensity” value was 34.

These binders were tested against SpSla1-D1-D2 in the same assay as above.
Procedure, shortened: as §1
With QLLNPNRRAPRRPLS the “SPOT peptide array binding signal intensity” value was 3.

What follows are binders tested against SpSla1-D3 in the same assay as above.
Procedure, shortened: as §1
In the case of QLLNPNRRAPRRPLS, the “SPOT peptide array binding signal intensity” value is reported as 2.
